“And” between values parts separate entries of the source, which are not always exact repeats. Equal entries are not always repeated. The source made the active and inactive calls.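 Rule for the calls, unless noted: active = thallium flux through the channel raised or lowered by more than 3 SD from vehicle-only wells, actives on both sides; inactive = the rest.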

As usually defined, the viability is a read-out of living cells in per cent, often relative to untreated cells. One may read the inhibition as the change of the read-out against control, counted positive when it falls.

In assay [1] the test system is F380Y. Briefly: BK channel mutant inhibitors and activators – cell-based, U2OS BacMam, thallium flux, beta subunits, selectivity assay, profiling panel (AID 1259406).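 Note: initial slope of Thallos dye fluorescence rise after thallium is added; log ratio against the mean of 0.3% DMSO vehicle wells on the same plate.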 To be noted: U2OS BacMam BK variants, at 30 µM.
Assay [2] has as its system F380Y/beta1. Described as above. To be noted: U2OS BacMam BK variants, at 30 µM.
The test system of assay [3] is F380Y/beta2Delta. The description is as above. The following applies: U2OS BacMam BK variants, at 30 µM.
Assay [4] deals with F380Y/beta4. Described as above. The following applies: U2OS BacMam BK variants, at 30 µM.
The target of assay [5] is Calcium-activated potassium channel subunit alpha-1 (Homo sapiens) + Leucine-rich repeat-containing protein 26 (Homo sapiens) (UniProt Q12791+Q2I0M4). Described as above. To be noted: U2OS BacMam BK variants, F380Y/Slo1WT/gamma1, at 30 µM.
Sequence of Calcium-activated potassium channel subunit alpha-1 (Homo sapiens) + Leucine-rich repeat-containing protein 26 (Homo sapiens) (Q2I0M4 whole entry, looked up, one chain of several): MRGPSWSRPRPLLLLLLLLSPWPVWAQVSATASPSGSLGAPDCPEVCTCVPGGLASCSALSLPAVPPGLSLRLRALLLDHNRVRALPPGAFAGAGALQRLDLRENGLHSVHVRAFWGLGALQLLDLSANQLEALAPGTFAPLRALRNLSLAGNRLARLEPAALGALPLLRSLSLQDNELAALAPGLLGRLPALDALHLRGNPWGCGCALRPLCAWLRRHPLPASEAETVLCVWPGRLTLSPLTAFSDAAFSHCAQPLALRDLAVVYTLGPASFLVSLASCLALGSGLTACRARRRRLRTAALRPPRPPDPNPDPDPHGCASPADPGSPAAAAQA
The test system of assay [6] is R275C. Described as above. To be noted: U2OS BacMam BK variants, at 30 µM.
Assay [7] has as its system R275C/beta1. The description is as above. To be noted: U2OS BacMam BK variants, at 30 µM.
Assay [8] deals with R275C/beta2Delta. Described as above. To be noted: U2OS BacMam BK variants, at 30 µM.
The test system of assay [9] is R275C/beta4. The description is as above. To be noted: U2OS BacMam BK variants, at 30 µM.
In assay [10] the test system is R275C/Slo1WT/beta2. Described as above. To be noted: U2OS BacMam BK variants, at 30 µM.
Assay [11] is described as follows: P. berghei load reduction in hepatocytes – cell-based, HepG2, luciferase luminescence, HepG2 viability, primary screen (AID 624349; in the data active = parasite load remaining mostly below about 12%, no sharp cut-off; inactive = mostly above about 10%;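 note: 100% = mean of DMSO negative control wells on the same plate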). The following applies: P. berghei liver stage in HepG2, luciferase luminescence, concentration not given here; parasite load remaining: stronger effect = lower value; viability: measured here: HepG2 viability without parasites.
Assay [12] in a line: signal quenchers or enhancers, Cy5 substrate/SSB – biochemical, NIH Clinical Collection, E. coli SSB, artefact control for HCV NS3 helicase inhibitor project (AID 743268; call rule not given here). To be noted: Cy5-oligo bound E. coli SSB, fluorescence interference.
The test system of assay [13] is Hepatitis C virus NS3 helicase. Briefly: blockers of NS3h binding to DNA – biochemical, fluorescence polarization, NIH Clinical Collection, primary screen (AID 743270; call rule not given here). The following applies: NS3 helicase binding to Cy5-dT15 DNA, stronger effect = higher value, concentration not given here. In general terms: In fluorescence polarisation assays a small probe gives low polarisation when free and higher when bound to something large.

Assay [14] concerns the target Single-stranded DNA-binding protein (Escherichia coli (strain K12)) (UniProt P0AGE0). Briefly: SSB-ssDNA binding inhibitors – biochemical, fluorescence polarization, NIH Clinical Collection, counter-screen for HCV NS3 helicase inhibitor project (AID 743271; in the data active = inhibition above about 28%). To be noted: E. coli SSB-DNA binding, stronger effect = higher value, concentration not given here.
A short description of assay [15]: compounds distorting NS3 helicase fluorescence signal – biochemical, NIH Clinical Collection, artefact control for HCV NS3 helicase inhibitor project (AID 743272; call rule not given here;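 note: HCV NS3 helicase with a Cy5 labelled single stranded DNA probe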). The following applies: fluorescence interference counterscreen, HCV NS3 helicase assay; stronger effect = lower value.
The test system of assay [16] is Neuropilin-2 / VEGF-C interaction (human). Briefly: small molecules blocking Neuropilin-2/VEGF-C interaction – biochemical, microplate binding format, z-score (AID 743281; call rule not given here). To be noted: microplate NRP2/VEGF-C binding assay; stronger effect = lower value.
A short description of assay [17]: modulation of C. elegans fzo-1 (AID 1259413; call rule not given here;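 note: fzo-1 mutant C. elegans worms in liquid wells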). The following applies: C. elegans fzo-1 modulator screen, mean read-out; stronger effect = higher value.
The nature of assay [18]: EMT-state selective cytotoxicity in co-culture – imaging, PC-3E GFP, TEM4-18 mCherry, primary screen (AID 1345086;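 active = compounds killing one labelled cell type while sparing the other, by normalised counts and ratio limits, not self-fluorescent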;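 for all read-outs here: cells exposed to compound for 72 h before imaging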;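 for red/green cell ratio (normalised): normalised mesenchymal count divided by normalised epithelial count so high means epithelial killing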). The following applies: PC-3E GFP / TEM4-18 mCherry co-culture, imaging cell counts, at 1 µM; for red/green cell ratio (normalised): actives lie on both sides.
The nature of assay [19]: galactose survival enhancers in mitochondrial complex I cybrids – cell-based, galactose medium, ATP luminescence, primary screen (AID 1645843;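 active = z-score of at least 1.8 in each of two replicates, scored against plate mean and spread of sample wells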;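 note: positive z means more ATP and so rescue of galactose-driven cybrid death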). The following applies: complex I mutant cybrid cells, 72 h, stronger effect = higher value.
The nature of assay [20]: viability loss with induced miR-34 in A549 – imaging, A549 dox-inducible miR-34, nuclei and caspase counts, primary screen (AID 1347080;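 active = compounds whose cell count with miR-34 switched on is under 0.7 times the count with it off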). To be noted: A549 miR-34 inducible, Hoechst nuclei count, 48 h.
Where [21] appears, read: measured here: epithelial PC-3E GFP cell survival.
The mark [22] stands for this setting: measured here: mesenchymal TEM4-18 mCherry cell survival.
The mark [23] stands for this setting: measured here: relative caspase fold change +Dox/-Dox.
The mark [24] stands for this setting: measured here: total cells with miR-34 induction, stronger effect = lower value.
[25] abbreviates: measured here: total cells without miR-34 induction.

In the case of `O=c1[nH]c(=S)[nH]c(O)c1C=C1C=CC=N1`, the log fold change Tl+ flux in assay [1] was 0.0328 (inactive); in assay [2], 0.0561 (inactive); in assay [3], 0.06 (inactive); in assay [4] it was 0.0563 (inactive); in [5], 0.0242 (inactive); in [6], 0.0249 (inactive). Moreover, the log fold change Tl+ flux in [7] is 0.101 (inactive); in [8], 0.0741 (inactive); in assay [9], 0.0391 (inactive); in [10], -0.0255 (inactive).

With `O=c1c2ccccc2[nH]c(=S)n1-c1ccccc1`, the log fold change Tl+ flux in assay [1] was -0.0122 (inactive); in assay [2], 0.0064 (inactive); in [3] it was 0.0408 (inactive); in [4] it was 0.0104 (inactive); in assay [5], 0.0486 (inactive); in assay [6], -0.0195 (inactive). The log fold change Tl+ flux in assay [7] was 0.0238 (inactive); in [8], -0.000731 (inactive); in assay [9], 0.00834 (inactive); in assay [10], -0.0521 (inactive).

As for `CC(O)(CS(=O)(=O)c1ccc(F)cc1)C(=O)Nc1ccc(C#N)c(C(F)(F)F)c1` (centres undefined), in assay [11], the parasite load remaining is 85.6% (inactive) and 26.5% (inactive). In addition, the viability in assay [11] was 71.8% and 108%. In addition, the results for the fluorescence ratio in assay [12] and in [15] were 1 (inactive) and 0.95 (inactive), respectively. For the same compound, the inhibition in [13] is 0.4% (inactive); in assay [14], -0.87% (inactive). For the same compound, the z-score in assay [16] was 0.117 (inactive); in [19], -0.24 (inactive) and -0.44 (inactive) and 0.235 (inactive). Further, the mean signal in assay [17] is 225 (inactive). For the same compound, the red/green cell ratio (normalised) in assay [18] was 1.31 (inactive). For the same compound, the figures for the normalised cell number in assay [18] (setting [21]) and in assay [18] (setting [22]) were 0.64 and 0.84, respectively. In addition, the log fold change Tl+ flux is -0.0003 (inactive) in [1]; 0.0749 (inactive) in [2]; -0.0358 (inactive) in assay [3]; -0.0644 (inactive) in assay [4]; 0.0529 (inactive) in assay [5]; -0.0123 (inactive) in [6]. Moreover, the log fold change Tl+ flux in assay [7] was 0.266 (active); in assay [8], 0.179 (active); in [9] it was 0.0752 (inactive); in assay [10], -0.00212 (inactive).

Take `Cc1ccc(S(=O)(=O)N2CN3CCN(C3)C2)cc1`: the log fold change Tl+ flux is -0.028 (inactive) in [1]; -0.0265 (inactive) in assay [2]; -0.0357 (inactive) in [3]; 0.048 (inactive) in [4]; 0.0134 (inactive) in assay [5]; 0.0146 (inactive) in [6]. Also, the log fold change Tl+ flux in assay [7] was -0.00993 (inactive); in assay [8], -0.021 (inactive); in assay [9], -0.0275 (inactive); in assay [10], 0.0283 (inactive).

`CCOC(=O)c1cncn1[C@H](C)c1ccccc1`: the parasite load remaining in assay [11] was 110% (inactive). Further, the viability in assay [11] was 75.6%. Further, the z-score in assay [16] was 0.0538 (inactive); in assay [19], -0.35 (inactive). In [17], the mean signal was 274 (inactive). Moreover, the red/green cell ratio (normalised) in assay [18] was 0.98 (inactive). Further, the normalised cell number in assay [18] (setting [21]) was 0.95; in [18] (setting [22]) it was 0.93. Moreover, the fold change in assay [20] (stronger effect = lower value) is 0.964 (inactive); in assay [20] (setting [23]) it was 0.785. Further, the values for the cell count in [20] (setting [24]) and in assay [20] (setting [25]) were 9210 and 9560, respectively. The log fold change Tl+ flux was -0.0483 (inactive) in [1]; -0.0564 (inactive) in assay [2]; -0.0261 (inactive) in assay [3]; -0.0155 (inactive) in [4]; 0.0279 (inactive) in assay [5]; 0.000434 (inactive) in assay [6]. Moreover, the log fold change Tl+ flux in assay [7] was 0.000109 (inactive); in assay [8], 0.0419 (inactive); in assay [9], 0.0313 (inactive); in assay [10] it was 0.023 (inactive).

As for `Cc1csc2sc(C=C(C#N)C#N)c(C)c12`, the log fold change Tl+ flux in assay [1] was 0.0324 (inactive); in [2], -0.023 (inactive); in assay [3], 0.0231 (inactive); in assay [4], 0.00092 (inactive); in [5], 0.0126 (inactive); in assay [6], 0.0225 (inactive). Also, the log fold change Tl+ flux in assay [7] is 0.0369 (inactive); in assay [8], 0.00343 (inactive); in [9], 0.00359 (inactive); in assay [10] it was 0.0163 (inactive).

Take `NCCc1ccccn1`: the parasite load remaining in assay [11] is 52.1% (inactive). Besides, the viability in assay [11] was 95.2%. Also, the fluorescence ratio in assay [12] and in [15] was 1 (inactive) in each case. Further, the inhibition in [13] is -1.19% (inactive); in assay [14] it was -1.64% (inactive). Besides, the z-score in assay [16] is 1.2 (inactive); in assay [19] it was 0.8 (inactive) and -0.145 (inactive). Besides, the mean signal in assay [17] was 245 (inactive). Moreover, the fold change in assay [20] (stronger effect = lower value) is 1.03 (inactive); in assay [20] (stronger effect = lower value, cell number ratio, induced over uninduced), 1.05 (inactive); in assay [20] (setting [23]) it was 1.57 and 1.54. Also, the cell count in assay [20] (setting [24]) was 10400 and 8860; in [20] (setting [25]), 10100 and 8480. Further, the log fold change Tl+ flux is -0.0264 (inactive) in assay [1]; 0.0119 (inactive) in [2]; -0.0265 (inactive) in assay [3]; -0.0155 (inactive) in [4]; 0.0303 (inactive) in assay [5]; -0.0283 (inactive) in assay [6]. In addition, the log fold change Tl+ flux in assay [7] is -0.0664 (inactive); in [8], -0.0248 (inactive); in assay [9], -0.0421 (inactive); in [10], -0.0103 (inactive).

In the case of `N#CC(C#N)=Cc1cccnc1`, the log fold change Tl+ flux is 0.00869 (inactive) in [1]; 0.00181 (inactive) in [2]; -0.0117 (inactive) in assay [3]; -0.0312 (inactive) in assay [4]; 6.5e-05 (inactive) in [5]; -0.0132 (inactive) in assay [6]. The log fold change Tl+ flux was -0.0358 (inactive) in assay [7], -0.0205 (inactive) in assay [8], 0.025 (inactive) in assay [9] and -0.0203 (inactive) in [10].

In the case of `CSC(=NCc1ccccc1Cl)NC(N)=N[N+](=O)[O-]`, the log fold change Tl+ flux in assay [1] was 0.0102 (inactive); in assay [2] it was 0.0433 (inactive); in assay [3] it was 0.00986 (inactive); in assay [4] it was 0.0594 (inactive); in assay [5], 0.0227 (inactive); in assay [6], -0.0153 (inactive). The log fold change Tl+ flux in assay [7] is -0.0278 (inactive); in assay [8], 0.0233 (inactive); in [9], -0.0373 (inactive); in [10], -0.0343 (inactive).

With `C[C@]12CCC(=O)C=C1CC[C@@H]1[C@@H]2CC[C@@]2(C)[C@H]1CC[C@]2(C)O`, the parasite load remaining in assay [11] was 82.1% (inactive). In assay [11], the viability was 78%. For the same compound, the fluorescence ratio in assay [12] is 1.03 (inactive); in assay [15], 0.97 (inactive). Further, the inhibition was 0.4% (inactive) in assay [13] and -2.41% (inactive) in assay [14]. Besides, the log fold change Tl+ flux in assay [1] was -0.0714 (inactive); in assay [2] it was 0.0212 (inactive); in assay [3], -0.0632 (inactive); in [4], -0.105 (active); in assay [5] it was 0.0144 (inactive); in assay [6], -0.0155 (inactive). For the same compound, the log fold change Tl+ flux is 0.014 (inactive) in assay [7], 0.0131 (inactive) in assay [8], 0.00989 (inactive) in [9] and -0.0244 (inactive) in [10].
